Test results reported in PubChem BioAssay AID504834 (National Center for Advancing Translational Sciences (NCATS), 2011).
Among all 320,000 compounds or so, about 22,000 (6.9%) were called active. Inconclusive results (about 27%) are left out. Calls come from the whole dose curve; as a rule, active = well fitted inhibition curve with a large enough effect; inconclusive = small, poorly fitted or top-dose-only effect, or another doubt; inactive = no such curve, though single readings can be large or run the other way. The list comes from a sample in which actives are over-represented; it also holds similar structures and randomly drawn compounds.

Experiment: Primary qHTS for delayed death inhibitors of the malarial parasite plastid, 96 hour incubation
Conditions: P. falciparum luciferase reporter growth; series mostly up to 28.7 µM; activity change, negative = inhibition: at the top concentration
Summary of the method: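 Parasite growth measured via integrated firefly luciferase reporter in P. falciparum. Infected erythrocytes at 2% hematocrit, 0.05% parasitemia final were treated 96 hours at 37 C under 5% CO2, and luminescence was read.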
% is set by controls: 0 for no effect and ±100 for the full control effect; potency is the fitted concentration of half-maximal effect.

Compound | activity change, negative = inhibition | Potency
CCC(=O)N1c2ccc(S(=O)(=O)CCC(=O)N3CCN(c4ccccc4)CC3)cc2CC1C (configuration not stated) | -23.9% (inactive) | 
Cc1ccc(NC(=O)c2cc3ccccc3o2)cc1 | 15.5% (inactive) | 
CCn1nnnc1SCC(=O)c1ccc(C)cc1C |  | 7.38 µM (active)
CCCn1c(N)c(N(CCOC)C(=O)C2CCCC2)c(=O)[nH]c1=O | -14.2% (inactive) | 
Cc1cccn2c(=O)c(/C=C(\C#N)C(N)=O)c(N3CCCCCC3)nc12 | -27% (inactive) | 
N#CCCN(C(=O)COC(=O)C1CCN(c2ccc(C(F)(F)F)cn2)CC1)c1ccc(F)cc1 | 5.52% (inactive) | 
COc1ccc(C(CNC(=O)c2cccc(S(=O)(=O)Nc3ccccc3Cl)c2)N2CCOCC2)cc1 (configuration not stated) | -29.2% (inactive) | 
O=[N+]([O-])c1cccc2ncccc12 | 2.85% (inactive) | 
O=c1c2ccccc2nnn1CSc1nnnn1-c1ccccc1 | 46% (inactive) | 
CC(C[N+](C)(C)C)OC(N)=O (configuration not stated) |  | 9.53 µM (active)
CC(C)c1ccc(NC(=O)COC(=O)c2ccc(CN3CCCC3=O)cc2)cc1 | 0% (inactive) | 
COc1ccc(-c2csc(Nc3ccc(O)cc3)n2)cc1 | 37.7% (inactive) | 
CCOC(=O)N1CCN(Cc2nc3ccc([N+](=O)[O-])cc3c(=O)n2-c2cccc(OC)c2)CC1 |  | 2.33 µM (active)
COc1ccc(NC(=O)CN(C)C(=O)/C=C/c2cn(Cc3ccccc3)nc2-c2cccnc2)cc1 |  | 9.28 µM (active)
COc1ccc(C(=O)Nc2ccc3nc(N4CCCCC4)cc(C)c3c2)cc1OC |  | 11.7 µM (active)
COc1ccc(CNC(=O)C2CC(c3ccc(C(F)(F)F)cc3)=NO2)cc1 (configuration not stated) | 61.6% (inactive) | 
O=C(Nc1ccc(O)cc1)c1ccccc1O | 28.8% (inactive) | 
COc1ccc(-c2nnc(SCC(=O)c3cccs3)o2)c(OC)c1 | 7.45% (inactive) | 
O=C(Nn1cnc2ccccc2c1=O)c1ccc(F)cc1Cl |  | 11.7 µM (active)
CC1=NN(C(=O)CCCc2ccccc2)C(O)(C(F)(F)F)C1 (configuration not stated) | -30.7% (inactive) | 
CC(OC(=O)/C=C/c1ccccc1)C(=O)Nc1ccc(C(N)=O)cc1 (configuration not stated) | -9.65% (inactive) | 
COc1ccc(S(=O)(=O)N(C)CC(=O)NCCCN2CCOCC2)cc1Cl | 28.2% (inactive) | 
COc1ccc(C23NCCN2C(=O)c2ccccc23)cc1 (configuration not stated) | 22.2% (inactive) | 
COCCOCCn1cnc2ccccc21 | -7.76% (inactive) | 
O=C(NCCc1ccccc1)C1CCC(Cn2c(=O)c3ccccc3n(Cc3cccnc3)c2=O)CC1 (configuration not stated) |  | 6.57 µM (active)
O=C(Cn1nnc2ccccc2c1=O)NCc1ccc(Cl)cc1 | 81.2% (inactive) | 

Compound | activity change, negative = inhibition | Potency
CCC(C)Sc1nc2c(cnn2-c2ccc(F)cc2)c(=O)[nH]1 (configuration not stated) | 6.68% (inactive) | 
COc1ccc(C(=O)N2CCN(c3ccc(C(C)=O)cc3F)CC2)cc1S(=O)(=O)NC1CC1 | 35.2% (inactive) | 
CN1CCN(c2ccc(NC(=O)COc3ccc(Cl)cc3Cl)cc2)CC1 | -18.7% (inactive) | 
O=C1CCc2cc(S(=O)(=O)N3CCC(C(=O)NCc4ccccc4Cl)CC3)ccc2N1 |  | 13.1 µM (active)
CSc1c(SCc2ccccc2)cnn(Cc2ccccc2)c1=O |  | 9.28 µM (active)
Cc1ccc2c(c1)N(CC(=O)N1CCC(C)CC1)C(=O)c1cccnc1O2 | 3.29% (inactive) | 
CCn1cc(C(=O)NCC(=O)NC(C)(C)CO)c(=O)c2cc3c(cc21)OCO3 | 33.4% (inactive) | 
COc1cccc(NC(=O)CSc2nccn(-c3ccc4c(c3)OCCO4)c2=O)c1 | 23% (inactive) | 
Cc1ccc(NS(=O)(=O)c2ccc(C(=O)NCCCN3CCOCC3)cc2)cc1 | 3.25% (inactive) | 
COCCCNC(=O)Cn1c(=O)n(Cc2ccccc2Cl)c(=O)c2cc(OC)c(OC)cc21 | 33.6% (inactive) | 
O=C(NCc1cccnc1)c1ccccc1NC(=O)c1c(F)cccc1F | 1.54% (inactive) | 
O=C(Nc1ccccc1N1CCN(C(=O)c2ccccc2)CC1)c1ccco1 | -8.23% (inactive) | 
CCCc1cc(=O)oc2c(C)c(OCC(=O)Nc3ccccn3)ccc12 | -40.6% (inactive) | 
CN1CCN(c2ccc(CNS(=O)(=O)c3cccc(F)c3)cc2)CC1 | 22.5% (inactive) | 
Cc1cc(OCCN2CCCC2)cc(C(C)C)c1 |  | 10.4 µM (active)
O=C(NCc1ccccc1Cl)NC(=O)c1csc([N+](=O)[O-])c1 | 10.9% (inactive) | 
COc1ccccc1N1CCN(S(=O)(=O)c2ccc3c(c2)NC(=O)CS3)CC1 |  | 11.7 µM (active)
Cc1cc(C)cc(N(CC(=O)NC2CCCC2)C(=O)CCC(=O)Nc2nccs2)c1 | 22.4% (inactive) | 
CC(C)(C)c1ccc(C(=O)N2CCC(C(=O)N3CCCCC3)CC2)cc1 | -25.9% (inactive) | 
CN(C(=O)c1cccc(OC2CCN(S(=O)(=O)N(C)C)CC2)c1)C1CCOC1 (configuration not stated) | 25.5% (inactive) | 
CCCN1CCn2c3c(c4cc(Br)ccc42)CCCC31 (configuration not stated) |  | 1.85 µM (active)
NC(=O)c1ccc(CN2CCC(Cc3ccccc3)CC2)cc1 | -16.8% (inactive) | 
CC(C)(C)c1csc(NC2=NS(=O)(=O)c3ccccc32)n1 | 0% (inactive) | 
CCc1nccn1CCC(=O)N1CCCC(N2CCN(c3ccccc3F)CC2)C1 (configuration not stated) | 40.6% (inactive) | 
COc1ccc(NS(=O)(=O)c2ccc3oc(SCC(N)=O)nc3c2)cc1 | -25% (inactive) | 
O=C(Nc1nnc(S(=O)(=O)N2CCOCC2)s1)c1cccc(Br)c1 | -0.931% (inactive) | 
